This note sets out measurements from PubChem BioAssay AID2551 (National Center for Advancing Translational Sciences (NCATS), 2010).

Values joined by “and” are separate entries in the source; they are usually repeats but may differ in a detail not shown here. Equal entries are not always repeated. Among all 310,000 compounds or so, about 17,000 (5.5%) were called active. A call without a number means that no potency is given here. Inconclusive results (about 11%) are left out. Calls come from the whole dose curve; as a rule, active = well fitted inhibition curve with a large enough effect; inconclusive = small, poorly fitted or top-dose-only effect, or effect the other way; inactive = no such curve, though single readings can be large or run the other way. Many of the other results were omitted from the sample, so actives are more common in it than they were. Where a structure was tested more than once in an assay, its records may differ in their call.
Potency is the fitted concentration of half-maximal effect.

Chain of Nuclear receptor ROR-gamma (Mus musculus) (P51450 whole entry, looked up, the tested form may be a part): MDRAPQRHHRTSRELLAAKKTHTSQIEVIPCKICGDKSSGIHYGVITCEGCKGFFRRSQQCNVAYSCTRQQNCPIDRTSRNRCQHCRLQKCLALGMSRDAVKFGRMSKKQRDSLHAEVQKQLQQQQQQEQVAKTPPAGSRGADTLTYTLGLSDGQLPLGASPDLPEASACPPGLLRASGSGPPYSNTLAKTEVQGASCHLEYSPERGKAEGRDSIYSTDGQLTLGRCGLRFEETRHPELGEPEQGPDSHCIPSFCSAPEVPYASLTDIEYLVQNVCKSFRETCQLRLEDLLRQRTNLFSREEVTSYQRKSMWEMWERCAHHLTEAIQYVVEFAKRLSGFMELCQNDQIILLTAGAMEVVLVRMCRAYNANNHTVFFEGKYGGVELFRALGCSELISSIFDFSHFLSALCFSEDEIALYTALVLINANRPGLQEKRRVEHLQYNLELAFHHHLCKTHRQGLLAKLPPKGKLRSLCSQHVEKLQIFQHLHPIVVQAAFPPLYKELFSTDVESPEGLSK

For this assay, the target named is Nuclear receptor ROR-gamma (Mus musculus) (UniProt P51450). Nature of the assay: qHTS for inhibitors of ROR gamma transcriptional activity. Note: nearly all actives have a fitted effect of over 60% in size. Particulars: Drosophila S2 Gal4-RORgamma UAS-luciferase reporter, 20 h; series mostly up to 53.6 µM. The essentials:
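In this cell-based reporter format, copper sulfate (700 uM final) drives Gal4–ROR gamma fusion expression from a metallothionein promoter in Drosophila Schneider cells; compounds preincubated 1 hr, reporter read after 20 hr at ambient temperature.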
On to `O=C(CC1C(=O)NCCN1C(=O)c1ccc([N+](=O)[O-])cc1)Nc1cccc(Cl)c1` (stereo not given), for which the Potency result is “inactive”.

As for `COCC1CCN(C(=O)C2CCC(=O)N(Cc3cccc(C(F)(F)F)c3)C2)CC1` (stereo not given), the Potency entry is “inactive”.

`Cc1cc(C)c2nc(NC(=O)C3CCCO3)sc2c1` (stereo not given): the Potency entry was “inactive”.

In the case of `CC(=O)c1ccc2c(c1)OCCOCCOc1ccc(C(C)=O)cc1OCCOCCO2`, the Potency result was “inactive”.

For `COC(=O)[C@@H](Cc1ccccc1)NC(=O)NCCc1ccccc1`, the Potency result is “inactive”.

For `CCc1nc(N2CCN(C(C)=O)CC2)c2c3c(sc2n1)CCCC3`, the Potency entry was “inactive”.

In the case of `COc1cc(NC(=O)C2CC(c3ccccc3O)=NO2)c(OC)cc1Cl` (stereo not given), the Potency entry was “inactive”.

On to `CCCc1cc(=O)oc2c(C)c(OC(C)C(=O)NCC(O)c3ccccc3)ccc12` (stereo not given), for which the Potency result was “inactive”.

For the compound `COc1ccccc1/C=C1\SC(=O)N(CCC(=O)N(C)C2CCS(=O)(=O)C2)C1=O` (stereo not given), the Potency result was “inactive”.

Regarding `CN(C)S(=O)(=O)c1cccc(NC(=O)Cc2ccsc2)c1`, the Potency result was “inactive”.

As to `Cc1ccccc1NC(=S)NC(=O)Cc1ccc(Cl)cc1`, the Potency was 7.94 µM (active).

Regarding `Cc1cc(C)c2[nH]c(=O)c(CN(Cc3ccccc3)C(=S)NCCCN(C)C)cc2c1`, the Potency entry was “inactive”.

Regarding `CC(C)c1ccc(S(=O)(=O)NC2CCCC2)cc1`, the Potency entry is “inactive”.

Take `C/C(=N\NC(=O)c1cc(-c2ccc(O)cc2)nc2ccccc12)c1cccnc1`: the Potency entry is “inactive”.

For the compound `O=C(N/N=C1\CCSC1)c1cc(Cl)ccc1O`, the Potency was 11.2 µM (active).

Regarding `CCOC(=O)c1c(-c2ccccc2)oc2cc(Br)c(O)c(C=O)c12`, the Potency result was “inactive”.

With `CCOC(=O)C1=C(C)NC(SC)=NC1c1ccccc1` (stereo not given), the Potency entry was “inactive”.

In the case of `CCNC(=O)c1cnn(-c2ccccc2)c1-c1ccccc1`, the Potency result was “inactive”.

In the case of `Cc1ccccc1NC(=O)N1CCCC1C(=O)NCc1ccccc1` (stereo not given), the Potency result was “inactive”.

For `Cc1noc(C)c1COC(=O)COc1ccc(-c2ccccc2)cc1`, the Potency entry was “inactive”.

As to `Cc1cc2ccccn2c1C(=O)c1cccc(F)c1`, the Potency result was “inactive”.

Turning to `O=C(NCc1ccco1)C(c1ccncc1)N(C(=O)Cn1nnc2ccccc21)c1ccccc1` (stereo not given), the Potency entry was “inactive”.

For `CCOCCCNc1nc(-c2ccccc2)nc2ccccc12`, the activity change, negative = inhibition is 24.9% [at 1.91 µM] (inactive).

On to `Cc1ccccc1NC(=S)N(CCCN1CCOCC1)Cc1cccs1`, for which the Potency result was “inactive”.

Regarding `O=C(O)c1ccc(OCC2CCCO2)cc1` (stereo not given), the Potency result is “inactive”.

Turning to `COCc1c(C(=O)N/N=C(\C)c2ccncc2)nnn1-c1nonc1N`, the Potency result is “inactive”.

For the compound `Cc1nn(C)cc1C(=O)NNC(=S)Nc1ccc(Cl)cc1`, the Potency is 11.2 µM (active).

As to `COc1ccc(C2=Nc3cc(C)ccc3OC2)cc1`, the Potency was 10 µM (active).

Consider `Cc1cc(=O)oc2c3c(cc(OCC(=O)NCCC(=O)N[C@@H](C)C(=O)O)c12)OC(C)(C)CC3`, for which the Potency entry is “inactive”.

Turning to `CCN(CC)c1ccc(/C=N/NC(=O)CNC(=O)c2cccnc2)cc1`, the Potency result was “inactive”.

Take `CN(C)CCN(C(=O)C1CCCCC1)c1nc2cc3c(cc2s1)OCO3`: the Potency result is “inactive”.

As for `Cc1cc(C)cc(NC(=O)C2CCCN(S(=O)(=O)c3ccc4[nH]c(=O)ccc4c3)C2)c1` (stereo not given), the Potency result is “inactive”.

Turning to `O=C(/C=C/c1ccccc1[N+](=O)[O-])NCC1CCCO1` (stereo not given), the activity change, negative = inhibition was 16.2% [at 10 µM] (inactive).

For the compound `C=CCn1c(=S)[nH]c2nc3c(cc2c1=O)COC(C)(C)C3`, the Potency is 3.98 µM (active).

`COc1ccc(C/C(C)=N/NC(=O)c2ccncc2)cc1`: the Potency result was “inactive”.

Take `C[C@H](NC(=O)c1nc[nH]c1C(=O)NCC(=O)OC(C)(C)C)C(=O)OCc1ccccc1`: the Potency is 11.2 µM (active).

As to `Fc1ccccc1/C=C1\CCCC2=C1Nc1ncnn1C2c1ccccc1F` (stereo not given), the Potency was 2.82 µM (active).

In the case of `Cn1c(-c2sc3cc(C(F)(F)F)cnc3c2-c2ccccc2)n[nH]c1=S`, the Potency is 2.82 µM (active).

Take `Brc1ccccc1CN1CCC(Cc2ccccc2)CC1`: the Potency entry was “inactive”.

On to `COC(=O)Nc1nc2ccc(Sc3ccccc3)cc2[nH]1`, for which the Potency entry is “inactive and 6.31 µM (active)”.

For `COC(=O)c1ccccc1NC(=O)c1cncc(Br)c1`, the Potency entry was “inactive”.

Turning to `O=C(CN1C(=O)C2C3CCC(C3)C2C1=O)Oc1ccc2ccccc2c1` (stereo not given), the Potency entry was “inactive”.

As for `O=C(CSc1n[nH]c(=O)n1-c1ccccc1)Nc1ccccc1C(F)(F)F`, the Potency result was “inactive”.

In the case of `C=CCOc1ccccc1NC(=O)CN1C(=O)CNC1=O`, the Potency entry was “inactive”.

For the compound `Cc1ccccc1NC(=O)c1ccccc1NS(=O)(=O)c1cccc2cccnc12`, the Potency result was “inactive”.

As to `COc1ccc(N(C(=O)c2snc(C(N)=O)c2N)C(C(=O)NC2CCCC2)c2ccco2)cc1OC` (stereo not given), the Potency entry is “inactive”.

As to `Cc1ccc(SCC(=O)Nc2ncc(C)s2)cc1`, the Potency entry was “inactive”.

Regarding `COc1ccc2ccccc2c1/C=N/NC(=O)c1cc(C)[nH]n1`, the Potency result was “inactive”.

As for `COc1ccc(C(=O)NNC(=O)c2cc(C)[nH]n2)cc1`, the Potency entry is “inactive”.

For `CCc1ccc(NC(=O)NC(C)c2ccc3c(c2)OCO3)cc1` (stereo not given), the Potency result is “inactive”.

On to `COc1cccc(NC(=S)NCc2ccco2)c1`, for which the Potency was 11.2 µM (active).

For the compound `O=C1CSc2ccc(S(=O)(=O)NCc3ccccc3)cc2N1`, the Potency entry is “inactive”.

With `COC(=O)c1cc(NS(=O)(=O)c2ccc3c(c2)c(=O)n(C)c(=O)n3C)cc(C(=O)OC)c1`, the Potency result is “inactive”.

Consider `Cc1occc(=O)c1OCc1c(Cl)cccc1Cl`, for which the Potency result was “inactive”.

In the case of `CC(C)CCSc1ncnc2c1oc1nc3c(cc12)COC(C)(C)C3`, the Potency entry was “inactive”.

As for `COc1ccccc1NC(=O)[C@H](COCc1ccccc1)NC(=O)OC(C)(C)C`, the Potency entry was “inactive”.

On to `COc1ccc(CN(C)C(=O)Cc2ccsc2)c(OC)c1OC`, for which the Potency entry was “inactive”.

Take `CCOc1c2ccc(C(=O)NCc3ccc4c(c3)OCO4)cc2nn1C`: the Potency entry was “inactive”.

Take `COc1ccc(-c2nnc(SCC(=O)c3cccs3)o2)c(OC)c1`: the Potency entry is “inactive”.

Take `O=C(CSc1ccc(-c2ccco2)nn1)Nc1cccc(F)c1`: the Potency entry was “inactive”.

For the compound `COC(=O)c1ccc(NC(=O)c2cc(Cl)ccc2OC)cc1`, the Potency entry was “inactive”.

For `COCCCNC(=S)N(Cc1ccccc1)Cc1ccc(F)cc1`, the Potency is 15.8 µM (active).

`Cc1ccc(SCc2c(C(=O)N/N=C/c3cccnc3)nnn2-c2nonc2N)cc1`: the Potency result was “inactive”.

For `COCCC(=O)N1CCC(Oc2ccc(C(=O)NCc3ccon3)cc2)CC1`, the Potency entry was “inactive”.

As to `O=C(Nc1ccncc1)c1ccc(Cl)c([N+](=O)[O-])c1`, the Potency result was “inactive”.

For the compound `O=C(NCCCn1ccnc1)Nc1ccc(Cl)cc1Cl`, the Potency entry is “inactive”.

As to `CCNC(=S)N(CCc1c(C)[nH]c2ccc(C)cc12)Cc1ccco1`, the Potency is 11.2 µM (active).

Turning to `Fc1ccc(NC(=S)N2CCc3[nH]c4ccccc4c3C2)cc1`, the Potency result was “inactive”.

In the case of `Cc1cccc(C)c1N1C(=O)CN(Cc2ccccc2)C1=S`, the Potency result was “inactive”.

`CCCCC(CC)CNCc1cccn1CCN1CCOCC1` (stereo not given): the Potency result was “inactive”.

Regarding `O=C(CN1CCOC1=O)N1CCCC(Nc2ccc(F)c(F)c2)C1` (stereo not given), the Potency result is “inactive”.

`CCN1CCN(C2CCCCC2NS(=O)(=O)c2ccc(Cl)cc2)CC1` (stereo not given): the Potency entry is “inactive”.

Regarding `S=C(NCc1ccc(Cl)cc1)NC1CCCCC1`, the Potency was 3.55 µM (active).

Turning to `Cc1ccc(Cl)cc1NC(=O)c1ccccn1`, the Potency entry was “inactive”.

For the compound `Cc1ccc(NC(=O)Cn2nnc(C(=O)NCc3ccco3)c2N)c(C)c1`, the Potency entry was “inactive”.

Take `CC(=O)Nc1ccc(/C=N/Nc2ccc(C(=O)c3c(C)cc4ccccn34)cc2[N+](=O)[O-])cc1`: the Potency entry was “inactive”.

For `Cc1onc(-c2c(Cl)cccc2Cl)c1C(=O)NNC(=O)c1c(-c2c(Cl)cccc2Cl)noc1C`, the Potency entry was “inactive”.

For the compound `CC(CN1CCC(n2nccc2NC(=O)C2CCCC2)CC1)c1ccccc1` (stereo not given), the Potency entry was “inactive”.

Consider `COCC1CCN(C(=O)CCc2nnc(C3(c4ccc(Cl)cc4)CCC3)o2)C1` (stereo not given), for which the Potency result was “inactive”.

Regarding `CSc1ccc(S(=O)(=O)N2CCC(C(=O)NCc3ccncc3)CC2)cc1`, the Potency result was “inactive”.

On to `Cc1ccc(NC(=O)CSc2cccc3cccnc23)c(C)c1`, for which the Potency was 10 µM (active).

For `O=C(O)c1ccccc1C(=O)Nc1nc(-c2ccccc2)cs1`, the Potency result is “inactive”.

`CCc1nnc(NS(=O)(=O)c2ccc(N=Cc3c(C)[nH]n(-c4ccc(C)cc4)c3=O)cc2)s1`: the Potency entry was “inactive”.

As to `COc1ccc2oc(C(=O)NCc3ccco3)c(C)c2c1`, the Potency result was “inactive”.

Take `Cc1ccc(-n2[nH]c(C)c(/C=N/N3C(=O)c4cccc5cccc(c45)C3=O)c2=O)cc1`: the Potency was 6.31 µM (active).

In the case of `Cc1ccc(S(=O)(=O)NCc2ccc(C(=O)NC3CCC(C)CC3)cc2)cc1` (stereo not given), the Potency entry is “inactive”.

In the case of `CSCc1cc(N(C)C)nc(SCc2ccc(Cl)cc2Cl)n1`, the Potency was 8.91 µM (active).

`O=C(N/N=C/c1ccccn1)C12CC3CC(CC(C3)C1)C2`: the Potency is 2.82 µM (active).

`O=C1CCCCN1CCCC(=O)N1CCCC(Nc2ccc(F)cc2)C1` (stereo not given): the Potency result was “inactive”.

Take `N#CC(C(=O)c1ccc(S(=O)(=O)N2CCCCCC2)cc1)c1nc2ccccc2[nH]1` (stereo not given): the Potency is 12.6 µM (active).

For `O=C(NCCc1ccccn1)c1nc(Cn2cc([N+](=O)[O-])cn2)no1`, the Potency entry was “inactive”.

For the compound `COc1cc(/C=N/O)ccc1OCc1ccc([N+](=O)[O-])cc1`, the Potency result was “inactive”.

Consider `Cc1ccc(-c2nc(CS(=O)(=O)CC(=O)NCc3ccc4c(c3)OCO4)c(C)o2)cc1`, for which the Potency result was “inactive”.

Turning to `Cc1ccc(OCCOc2cccc(/C=N/NC(N)=O)c2)cc1`, the Potency result is “inactive”.

`CCOC(=O)c1c(NC(=S)NC(=O)/C=C/c2cccs2)sc(C)c1C`: the Potency was 1.26 µM (active).

As to `CCOc1cc(NC(=O)c2ccco2)c(OCC)cc1NC(=O)COc1ccccc1`, the Potency entry was “inactive”.

As to `CCCCC(c1nnnn1CS(=O)(=O)c1ccc(C)cc1)N1CCC(C(N)=O)CC1` (stereo not given), the Potency entry was “inactive”.

As to `CCN(C(=O)Cc1c(C(=O)O)n(CC)c2ccccc12)c1ccccc1C`, the Potency result is “inactive”.

As for `Cc1sc2nc(SCCO)n(-c3ccccc3)c(=O)c2c1C`, the Potency entry is “inactive”.

As for `CCCC(=O)Nc1cccc(NC(=S)NC(=O)C(C)Oc2ccc(Cl)cc2Cl)c1` (stereo not given), the Potency was 6.31 µM (active).

Turning to `CCOc1ccc(C(=O)Nc2cccc(SC)c2)cc1`, the Potency entry was “inactive”.

Regarding `CC(NC(=S)Nc1ccccc1)C(c1cccs1)N1CCOCC1` (stereo not given), the Potency was 11.2 µM (active).

Regarding `COC(=O)N/N=C/c1ccc(/C=N/NC(=O)OC)cc1`, the Potency result is “inactive”.

Consider `CC(=O)Nc1ccc(NC(=O)CSc2nnnn2-c2ccccc2F)cc1`, for which the Potency result was “inactive”.

Regarding `COc1ccc(OCC(=O)Nc2ccc(NC(=O)c3ccco3)c(C)c2)cc1`, the Potency result was “inactive”.

For the compound `Cc1nnc(NC(=O)CSc2nccn2-c2cccc(C)c2C)s1`, the Potency was 10 µM (active).

On to `O=c1[nH]c(NCCO)nnc1Cc1ccc(Cl)cc1`, for which the Potency result was “inactive”.

Regarding `CCCCn1c(=S)[nH]c2ccccc2c1=O`, the Potency is 2.82 µM (active).

Consider `O=S(=O)(Nc1ccccc1Br)c1cccs1`, for which the Potency result was “inactive”.

In the case of `COC(=O)c1ccc(C(=O)Nc2cc(Cl)ccc2Cl)cc1NC(=O)c1ccccc1C`, the Potency is 11.2 µM (active).
